# Where “and” joins values, the source holds several entries; their conditions need not be identical. Equal values may be shown once. This is part of a sample that, as a whole, favours compounds with a hit. Of some 83,000 tested, about 20% had one in any assay.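 48-hour exposure, single concentration, 96-well plates; percent growth endpoint where 0 means no net growth. Active: below 10.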 Values without a mark were called inactive. Calls of active or inactive are those of the source.
# System: MDA-MB-468 breast
# Assay: NCI-60 one-dose screen, 48 h (100 = growth as untreated, 0 = no growth, -100 = all killed)
# Details: 10 µM unless noted
row,SMILES,growth
1,C#CCn1cc(C=C2C(=O)N(C)C(=O)N(C)C2=O)c2cc(Cl)ccc21,103%
2,O=C(Nc1ccccc1)Nc1nc2ccc([N+](=O)[O-])cc2[nH]1,22.1%
3,O=S(=O)(NCCNc1nccc(-c2c(-c3ccc(F)c(O)c3)nc3sccn23)n1)c1ccccc1,83.2%
4,CCCCCN1C(=O)/C(=c2\sc3n(c2=O)C2C(NN=3)N(CC)C(=O)N2CC)c2cccc(C)c21 (centres undefined),34.5%
5,COc1cc(-c2nn(-c3cccc(NC(=O)Nc4ccc(Cl)c(C(F)(F)F)c4)c3)cc2-c2ccncc2)ccc1Cl,-7.22% (active)
6,O=C1OC(c2ccc(-c3ccccc3)cc2)=C/C1=C/C=C/c1ccccc1,99.7%
7,O=C(Nc1nc(-c2ccccc2)nc2c1sc(=S)n2-c1ccccc1)C(F)(F)F,105%
8,Fc1ccc(NC(=S)c2ccccc2)cc1,97.5%
9,N#Cc1cn(Cc2ccc(Cl)cc2Cl)c(C(=O)c2ccc(Br)cc2)c1N,75.5%
10,O=C1CCCC1[n+]1ccccc1 (centres undefined),120%
11,COc1cccc(OC)c1C(=O)N[C@@H]1C(=O)N2[C@@H]1SC(C)(C)[C@@H]2C(=O)O,114%
12,CCCCCCCCCN1C(=O)/C(=c2\sc3n(c2=O)C2C(NN=3)N(CC)C(=O)N2CC)c2ccccc21 (centres undefined),37.9%
13,CC(=O)Nc1sc2c(c1-c1nc3ccccc3s1)CNC2,-3.09% (active)
14,O=c1ccc2nc(C(F)(F)F)nn(-c3ccccc3)c-2c1,-73.5% (active)
15,CCN(CC)CCCNC(=O)c1ccc(N)cc1,86.2%
16,O=C1C(Nc2ccccn2)=C(I)C(=O)c2ncccc21,-70.1% (active)
17,COC(=O)C1(C(=O)OC)C2C(=O)C3C(C21)C3(C(=O)OC(C)(C)C)C(=O)OC(C)(C)C (centres undefined),99.4%

row,SMILES,growth
1,COc1ccc(O)c(-c2cc(-c3ccc(Cl)cc3)c(C#N)c(=O)[nH]2)c1,78.8%
2,Cc1cc2ccccc2cn1,96.6% and 102%
3,COc1ccc(/C=C2\COc3ccc(-c4ccccc4)cc3C2=O)cc1O,14.6%
4,Cc1cnc(Nc2ccc(N3CCN(C)CC3)cc2)nc1Nc1ccc(Cl)c(NS(=O)(=O)C(C)(C)C)c1,14.9%
5,COc1cc(C2C(C#N)=C(N)OC3=C2C(=O)c2ccccc2C3=O)cc(OC)c1OC (centres undefined),42.4%
6,Nc1nc2c(nnn2C2CC(O)C(CO)O2)c(=O)[nH]1 (centres undefined),22.8%
7,O=C(Nc1ccncc1)C(=O)c1cn(S(=O)(=O)c2ccc(Cl)cc2)c2ccccc12,19.7%
8,CCCCCNCCCCCNc1cc(OC)cc2cccnc12,45.3%
9,COc1ccc2c(NCCCCCCCCNc3c4ccccc4nc4cc(OC)ccc34)c3ccccc3nc2c1,-100% (active)
10,O=C(OCCBr)c1ccc(Cl)c([N+](=O)[O-])c1,-79.8% (active)
11,CNC(=O)c1cc(-c2ccc(NC(=O)Nc3ccc(N4CCN(C)CC4)c(C(F)(F)F)c3)cc2)nc2cccnc12,-73.8% (active)
12,CCN1CC2=C(Nc3nc(SC)[nH]c(=O)c3C2c2cc(OC)c(OC)c(OC)c2)/C(=C/c2cc(OC)c(OC)c(OC)c2)C1 (centres undefined),95.8%
13,O=C(/C=C\c1ccc(NCc2ccc(C(=O)O)cc2)cc1)CCl,76.7%
14,Cc1ccccc1[P+](Cc1ccccc1)(c1ccccc1)c1ccccc1,-14.4% (active)
15,CCOC(=O)C(CCCCC(NC(C)=O)(C(=O)OCC)C(=O)OCC)(NC(C)=O)C(=O)OCC,107%
16,Cc1ccc(S(=O)(=O)Nc2cccc3[nH]c(C(F)(F)F)nc23)cc1,5.86% (active)
17,C[C@]12C[C@H](O)[C@H]3[C@@H](CCC4=CC(=O)CC[C@@]43C)[C@@H]1CC[C@@H]2C(=O)CO,84.4%
